Reference: ChEMBL document CHEMBL1961873, “Compounds: GSK PKIS; Assays: Nanosyn kinase panel” (2012)

Columns and labels:
[1] = target: T1, Mitogen-activated protein kinase 12 (Homo sapiens) (UniProt P53778); settings: at 1 µM;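 note: values are averaged p38gamma kinase inhibition readings, compounds tested at 1 µM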
T1 sequence (whole entry): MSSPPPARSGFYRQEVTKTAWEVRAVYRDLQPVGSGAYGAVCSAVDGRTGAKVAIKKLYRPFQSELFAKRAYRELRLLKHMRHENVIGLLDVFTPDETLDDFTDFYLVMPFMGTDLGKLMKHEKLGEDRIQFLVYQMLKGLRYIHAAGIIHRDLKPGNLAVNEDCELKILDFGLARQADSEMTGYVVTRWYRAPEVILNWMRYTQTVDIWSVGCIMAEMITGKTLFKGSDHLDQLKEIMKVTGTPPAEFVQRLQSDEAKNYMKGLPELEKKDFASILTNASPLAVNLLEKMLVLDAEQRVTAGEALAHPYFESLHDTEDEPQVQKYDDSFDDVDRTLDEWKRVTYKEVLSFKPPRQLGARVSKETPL

[2] = target: SRSF protein kinase 1 (Homo sapiens) (UniProt Q96SB4); settings: at 0.1 µM
SRSF protein kinase 1 (Homo sapiens), sequence (Q96SB4 whole entry, canonical isoform): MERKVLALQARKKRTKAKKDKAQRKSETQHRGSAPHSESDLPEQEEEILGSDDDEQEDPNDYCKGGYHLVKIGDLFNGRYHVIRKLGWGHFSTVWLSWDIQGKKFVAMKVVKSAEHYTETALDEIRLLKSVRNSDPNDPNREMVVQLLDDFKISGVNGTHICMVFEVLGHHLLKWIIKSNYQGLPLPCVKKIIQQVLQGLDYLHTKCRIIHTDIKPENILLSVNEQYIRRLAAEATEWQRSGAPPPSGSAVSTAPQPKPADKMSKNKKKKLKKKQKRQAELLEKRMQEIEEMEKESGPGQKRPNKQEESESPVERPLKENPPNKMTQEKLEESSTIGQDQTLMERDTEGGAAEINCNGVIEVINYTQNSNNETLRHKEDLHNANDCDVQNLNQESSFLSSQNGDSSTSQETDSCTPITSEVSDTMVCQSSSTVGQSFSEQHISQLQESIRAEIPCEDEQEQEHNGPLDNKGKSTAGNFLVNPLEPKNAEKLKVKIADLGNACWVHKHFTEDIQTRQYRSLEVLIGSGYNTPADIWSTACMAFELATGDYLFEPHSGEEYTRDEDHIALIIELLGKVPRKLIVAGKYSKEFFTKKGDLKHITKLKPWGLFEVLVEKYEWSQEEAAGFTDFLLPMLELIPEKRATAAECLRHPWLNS

[3] = target: SRSF protein kinase 1 (Homo sapiens) (UniProt Q96SB4); settings: at 1 µM
[4] = target: Phosphatidylinositol 4,5-bisphosphate 3-kinase catalytic subunit alpha isoform (Homo sapiens) (UniProt P42336); settings: at 0.1 µM
Phosphatidylinositol 4,5-bisphosphate 3-kinase catalytic subunit alpha isoform (Homo sapiens), sequence (P42336 whole entry, canonical isoform): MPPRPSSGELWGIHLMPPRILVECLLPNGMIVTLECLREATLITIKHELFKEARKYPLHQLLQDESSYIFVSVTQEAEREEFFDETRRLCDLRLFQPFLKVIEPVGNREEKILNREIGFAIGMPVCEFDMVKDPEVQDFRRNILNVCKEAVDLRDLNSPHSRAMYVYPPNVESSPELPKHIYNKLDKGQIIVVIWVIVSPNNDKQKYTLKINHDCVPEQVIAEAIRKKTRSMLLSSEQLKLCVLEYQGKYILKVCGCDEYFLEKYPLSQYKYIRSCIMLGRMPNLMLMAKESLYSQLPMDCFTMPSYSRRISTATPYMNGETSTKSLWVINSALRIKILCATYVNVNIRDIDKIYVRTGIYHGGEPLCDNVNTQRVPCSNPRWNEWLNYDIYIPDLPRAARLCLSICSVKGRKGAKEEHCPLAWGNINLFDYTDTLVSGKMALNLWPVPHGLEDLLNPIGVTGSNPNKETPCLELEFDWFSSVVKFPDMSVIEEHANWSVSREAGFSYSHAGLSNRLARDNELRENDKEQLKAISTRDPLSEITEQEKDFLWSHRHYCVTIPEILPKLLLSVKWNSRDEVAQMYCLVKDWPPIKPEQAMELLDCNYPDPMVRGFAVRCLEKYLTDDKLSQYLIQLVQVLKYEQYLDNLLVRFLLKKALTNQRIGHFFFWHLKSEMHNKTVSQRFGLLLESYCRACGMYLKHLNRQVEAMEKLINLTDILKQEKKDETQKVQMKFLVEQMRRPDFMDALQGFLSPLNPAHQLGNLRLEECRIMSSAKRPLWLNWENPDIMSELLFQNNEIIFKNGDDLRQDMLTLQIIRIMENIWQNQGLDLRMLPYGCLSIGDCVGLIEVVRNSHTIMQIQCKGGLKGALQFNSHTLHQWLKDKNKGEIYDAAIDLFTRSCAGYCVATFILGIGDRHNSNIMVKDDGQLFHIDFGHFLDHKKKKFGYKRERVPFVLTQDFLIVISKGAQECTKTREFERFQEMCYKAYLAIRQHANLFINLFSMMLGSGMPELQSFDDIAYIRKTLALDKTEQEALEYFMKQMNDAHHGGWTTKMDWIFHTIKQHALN

[5] = target: Phosphatidylinositol 4,5-bisphosphate 3-kinase catalytic subunit alpha isoform (Homo sapiens) (UniProt P42336); settings: at 1 µM
[6] = target: T2, Phosphatidylinositol 4,5-bisphosphate 3-kinase catalytic subunit delta isoform (Homo sapiens) (UniProt O00329); settings: at 0.1 µM
T2 sequence (whole entry): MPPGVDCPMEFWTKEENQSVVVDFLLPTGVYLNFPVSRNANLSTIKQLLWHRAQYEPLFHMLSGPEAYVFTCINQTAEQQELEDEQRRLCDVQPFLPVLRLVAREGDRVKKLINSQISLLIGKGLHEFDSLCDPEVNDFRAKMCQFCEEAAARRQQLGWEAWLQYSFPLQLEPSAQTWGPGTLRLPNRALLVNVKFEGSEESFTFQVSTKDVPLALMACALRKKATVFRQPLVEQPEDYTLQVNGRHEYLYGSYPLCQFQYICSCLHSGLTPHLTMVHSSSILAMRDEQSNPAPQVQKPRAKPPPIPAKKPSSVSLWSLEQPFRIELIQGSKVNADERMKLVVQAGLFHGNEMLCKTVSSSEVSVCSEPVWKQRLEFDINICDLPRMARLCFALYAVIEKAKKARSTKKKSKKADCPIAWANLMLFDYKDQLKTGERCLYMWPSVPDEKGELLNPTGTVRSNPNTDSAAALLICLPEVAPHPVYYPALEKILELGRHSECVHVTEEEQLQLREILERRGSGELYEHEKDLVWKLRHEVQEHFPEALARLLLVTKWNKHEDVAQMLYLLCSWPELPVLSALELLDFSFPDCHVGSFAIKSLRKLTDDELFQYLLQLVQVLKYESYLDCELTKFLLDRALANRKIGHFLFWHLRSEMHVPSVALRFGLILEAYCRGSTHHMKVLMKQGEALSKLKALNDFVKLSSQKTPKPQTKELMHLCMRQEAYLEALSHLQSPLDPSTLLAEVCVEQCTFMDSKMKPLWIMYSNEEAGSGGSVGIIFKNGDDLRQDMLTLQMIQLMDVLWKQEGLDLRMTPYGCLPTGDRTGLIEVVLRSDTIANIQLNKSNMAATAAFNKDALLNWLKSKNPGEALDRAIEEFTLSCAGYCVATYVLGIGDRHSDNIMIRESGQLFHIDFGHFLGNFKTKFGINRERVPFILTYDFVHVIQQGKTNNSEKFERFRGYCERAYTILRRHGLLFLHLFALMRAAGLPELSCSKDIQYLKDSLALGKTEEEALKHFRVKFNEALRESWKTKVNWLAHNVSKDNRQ

[7] = target: T2, Phosphatidylinositol 4,5-bisphosphate 3-kinase catalytic subunit delta isoform (Homo sapiens); settings: at 1 µM
[8] = target: Phosphatidylinositol 4-kinase beta (Homo sapiens) (UniProt Q9UBF8); settings: at 0.1 µM
Phosphatidylinositol 4-kinase beta (Homo sapiens), sequence (Q9UBF8 2-816 limits assumed): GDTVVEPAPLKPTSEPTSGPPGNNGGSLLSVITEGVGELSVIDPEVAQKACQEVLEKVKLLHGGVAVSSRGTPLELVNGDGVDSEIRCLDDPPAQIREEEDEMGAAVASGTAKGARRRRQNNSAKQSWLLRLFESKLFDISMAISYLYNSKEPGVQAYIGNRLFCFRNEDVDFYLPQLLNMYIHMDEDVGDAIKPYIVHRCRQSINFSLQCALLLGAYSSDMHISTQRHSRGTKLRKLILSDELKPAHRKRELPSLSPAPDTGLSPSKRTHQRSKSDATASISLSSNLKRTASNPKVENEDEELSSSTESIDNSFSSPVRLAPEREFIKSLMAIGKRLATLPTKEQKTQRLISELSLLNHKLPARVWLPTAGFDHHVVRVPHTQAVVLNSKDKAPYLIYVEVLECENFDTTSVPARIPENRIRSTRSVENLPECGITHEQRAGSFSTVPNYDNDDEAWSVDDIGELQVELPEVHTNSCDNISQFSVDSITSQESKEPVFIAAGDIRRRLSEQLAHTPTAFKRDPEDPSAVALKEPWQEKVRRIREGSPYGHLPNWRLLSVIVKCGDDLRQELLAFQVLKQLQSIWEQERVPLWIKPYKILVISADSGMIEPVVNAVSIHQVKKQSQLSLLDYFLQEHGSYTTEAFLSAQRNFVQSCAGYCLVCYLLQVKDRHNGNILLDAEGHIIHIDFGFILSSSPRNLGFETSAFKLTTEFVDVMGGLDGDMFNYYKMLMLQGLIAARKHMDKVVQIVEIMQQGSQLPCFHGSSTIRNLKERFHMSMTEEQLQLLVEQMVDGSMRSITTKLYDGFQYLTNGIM

[9] = target: Phosphatidylinositol 4-kinase beta (Homo sapiens) (UniProt Q9UBF8); settings: at 1 µM
[10] = target: Sphingosine kinase 1 (Homo sapiens) (UniProt Q9NYA1); settings: at 0.1 µM
Sphingosine kinase 1 (Homo sapiens), sequence (Q9NYA1 whole entry): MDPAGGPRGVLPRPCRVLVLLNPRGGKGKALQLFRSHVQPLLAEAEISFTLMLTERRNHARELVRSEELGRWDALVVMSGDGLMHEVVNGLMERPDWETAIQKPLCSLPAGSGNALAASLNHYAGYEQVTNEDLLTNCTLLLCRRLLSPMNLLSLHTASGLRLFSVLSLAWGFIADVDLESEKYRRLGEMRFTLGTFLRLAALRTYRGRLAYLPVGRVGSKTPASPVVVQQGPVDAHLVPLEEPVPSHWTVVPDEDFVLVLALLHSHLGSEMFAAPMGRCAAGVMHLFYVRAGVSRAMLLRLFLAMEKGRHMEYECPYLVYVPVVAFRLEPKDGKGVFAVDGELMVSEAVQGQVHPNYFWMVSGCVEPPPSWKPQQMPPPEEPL

[11] = target: Sphingosine kinase 1 (Homo sapiens) (UniProt Q9NYA1); settings: at 1 µM
[12] = target: T3, Sphingosine kinase 2 (Homo sapiens) (UniProt Q9NRA0); settings: at 0.1 µM
T3 sequence (whole entry): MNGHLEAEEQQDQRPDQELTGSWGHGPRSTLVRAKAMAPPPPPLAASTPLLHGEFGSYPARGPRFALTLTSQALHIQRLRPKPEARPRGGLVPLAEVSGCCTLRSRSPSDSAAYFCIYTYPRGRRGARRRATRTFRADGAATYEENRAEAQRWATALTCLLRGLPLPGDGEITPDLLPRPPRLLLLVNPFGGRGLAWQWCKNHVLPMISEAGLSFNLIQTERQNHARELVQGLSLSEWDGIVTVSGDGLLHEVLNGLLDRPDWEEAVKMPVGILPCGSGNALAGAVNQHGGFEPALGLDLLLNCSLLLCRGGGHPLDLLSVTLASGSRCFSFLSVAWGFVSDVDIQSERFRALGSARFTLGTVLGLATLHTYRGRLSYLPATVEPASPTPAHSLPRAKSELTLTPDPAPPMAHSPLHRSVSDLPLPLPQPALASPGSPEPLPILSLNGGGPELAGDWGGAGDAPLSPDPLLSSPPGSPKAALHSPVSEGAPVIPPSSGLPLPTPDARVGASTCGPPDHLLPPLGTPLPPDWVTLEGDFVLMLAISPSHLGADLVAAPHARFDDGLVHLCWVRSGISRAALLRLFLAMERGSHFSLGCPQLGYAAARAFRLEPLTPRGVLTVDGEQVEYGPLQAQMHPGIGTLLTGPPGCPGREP

[13] = target: T3, Sphingosine kinase 2 (Homo sapiens); settings: at 1 µM
[14] = target: Casein kinase II subunit alpha (Homo sapiens) (UniProt P68400); settings: at 0.1 µM
Casein kinase II subunit alpha (Homo sapiens), sequence (P68400 whole entry, looked up): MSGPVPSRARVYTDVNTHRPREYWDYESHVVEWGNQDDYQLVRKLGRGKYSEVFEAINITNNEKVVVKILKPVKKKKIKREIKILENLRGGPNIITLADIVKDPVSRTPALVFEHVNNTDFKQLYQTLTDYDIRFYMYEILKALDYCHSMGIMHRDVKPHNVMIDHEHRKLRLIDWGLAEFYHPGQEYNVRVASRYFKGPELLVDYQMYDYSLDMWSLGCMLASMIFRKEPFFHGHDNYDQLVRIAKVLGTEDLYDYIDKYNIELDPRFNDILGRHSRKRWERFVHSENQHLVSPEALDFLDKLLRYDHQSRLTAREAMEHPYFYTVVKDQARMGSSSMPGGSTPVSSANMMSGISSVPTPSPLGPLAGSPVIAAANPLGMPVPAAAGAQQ

[15] = target: Casein kinase II subunit alpha (Homo sapiens) (UniProt P68400); settings: at 1 µM
[16] = target: T4, Inhibitor of nuclear factor kappa-B kinase subunit alpha (Homo sapiens) (UniProt O15111); settings: at 0.1 µM
T4 sequence (whole entry): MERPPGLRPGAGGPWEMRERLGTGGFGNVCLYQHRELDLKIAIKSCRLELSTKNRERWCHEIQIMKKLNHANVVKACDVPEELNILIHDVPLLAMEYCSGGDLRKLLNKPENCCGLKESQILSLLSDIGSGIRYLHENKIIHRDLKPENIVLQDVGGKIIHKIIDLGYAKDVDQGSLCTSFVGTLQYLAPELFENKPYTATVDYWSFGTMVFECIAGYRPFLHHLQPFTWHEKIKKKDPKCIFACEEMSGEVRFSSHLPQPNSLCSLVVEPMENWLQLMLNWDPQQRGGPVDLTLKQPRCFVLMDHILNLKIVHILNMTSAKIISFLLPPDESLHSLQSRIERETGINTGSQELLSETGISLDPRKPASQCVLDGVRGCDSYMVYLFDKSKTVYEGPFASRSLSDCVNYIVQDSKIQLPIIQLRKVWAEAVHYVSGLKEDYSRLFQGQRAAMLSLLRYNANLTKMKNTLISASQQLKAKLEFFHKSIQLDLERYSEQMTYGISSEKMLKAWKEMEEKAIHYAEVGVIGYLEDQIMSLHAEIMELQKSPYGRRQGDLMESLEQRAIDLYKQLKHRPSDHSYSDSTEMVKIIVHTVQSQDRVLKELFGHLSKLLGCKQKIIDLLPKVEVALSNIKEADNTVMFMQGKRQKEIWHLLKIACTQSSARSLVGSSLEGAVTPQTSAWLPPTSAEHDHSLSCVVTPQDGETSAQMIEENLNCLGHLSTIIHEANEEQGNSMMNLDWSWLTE

[17] = target: T4, Inhibitor of nuclear factor kappa-B kinase subunit alpha (Homo sapiens); settings: at 1 µM
[18] = target: T5, Inhibitor of nuclear factor kappa-B kinase subunit beta (Homo sapiens) (UniProt O14920); settings: at 0.1 µM
T5 sequence (whole entry): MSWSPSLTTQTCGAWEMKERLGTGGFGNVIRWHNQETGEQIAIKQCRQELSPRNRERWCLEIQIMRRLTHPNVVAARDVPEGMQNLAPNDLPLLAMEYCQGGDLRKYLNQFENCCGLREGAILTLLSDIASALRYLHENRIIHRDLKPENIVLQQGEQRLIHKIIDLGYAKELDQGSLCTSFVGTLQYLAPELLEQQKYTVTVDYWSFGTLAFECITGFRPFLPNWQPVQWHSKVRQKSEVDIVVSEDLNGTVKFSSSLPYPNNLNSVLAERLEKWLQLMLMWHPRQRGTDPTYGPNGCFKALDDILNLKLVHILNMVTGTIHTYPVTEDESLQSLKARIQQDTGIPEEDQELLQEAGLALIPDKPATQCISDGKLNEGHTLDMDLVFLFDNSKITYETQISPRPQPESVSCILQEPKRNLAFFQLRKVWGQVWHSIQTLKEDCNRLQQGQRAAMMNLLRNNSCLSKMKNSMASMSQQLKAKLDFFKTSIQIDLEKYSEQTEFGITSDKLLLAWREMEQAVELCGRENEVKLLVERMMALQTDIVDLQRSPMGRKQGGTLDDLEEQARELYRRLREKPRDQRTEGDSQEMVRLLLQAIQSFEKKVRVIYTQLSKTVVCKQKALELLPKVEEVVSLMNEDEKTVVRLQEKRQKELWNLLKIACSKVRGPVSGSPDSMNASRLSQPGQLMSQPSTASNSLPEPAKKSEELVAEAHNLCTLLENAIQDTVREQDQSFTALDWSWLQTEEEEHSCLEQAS

[19] = target: T5, Inhibitor of nuclear factor kappa-B kinase subunit beta (Homo sapiens); settings: at 1 µM
[20] = target: T6, Inhibitor of nuclear factor kappa-B kinase subunit epsilon (Homo sapiens) (UniProt Q14164); settings: at 0.1 µM;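 note: mean inhibition of IKKε reported, from the GSK PKIS dataset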
T6 sequence (whole entry): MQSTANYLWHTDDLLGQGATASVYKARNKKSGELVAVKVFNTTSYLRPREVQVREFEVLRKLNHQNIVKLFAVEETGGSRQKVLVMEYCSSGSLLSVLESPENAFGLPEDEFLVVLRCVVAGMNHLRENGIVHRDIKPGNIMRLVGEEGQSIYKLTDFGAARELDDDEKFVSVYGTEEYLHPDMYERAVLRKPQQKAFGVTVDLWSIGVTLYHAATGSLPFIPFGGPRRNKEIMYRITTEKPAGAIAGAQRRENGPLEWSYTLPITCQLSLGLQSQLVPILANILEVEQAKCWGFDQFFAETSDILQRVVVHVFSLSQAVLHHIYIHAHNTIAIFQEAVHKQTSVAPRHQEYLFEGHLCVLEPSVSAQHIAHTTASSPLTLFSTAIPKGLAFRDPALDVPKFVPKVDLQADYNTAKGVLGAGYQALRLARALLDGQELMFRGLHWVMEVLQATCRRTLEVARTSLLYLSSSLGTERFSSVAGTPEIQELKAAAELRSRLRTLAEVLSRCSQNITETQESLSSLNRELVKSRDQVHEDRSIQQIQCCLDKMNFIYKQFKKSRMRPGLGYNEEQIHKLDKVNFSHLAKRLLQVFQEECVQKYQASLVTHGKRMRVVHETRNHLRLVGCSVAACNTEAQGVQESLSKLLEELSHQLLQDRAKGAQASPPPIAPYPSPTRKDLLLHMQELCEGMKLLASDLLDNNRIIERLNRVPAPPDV

SMILES | inhibition [1] [%] | inhibition [2] [%] | inhibition [3] [%] | inhibition [4] [%] | inhibition [5] [%] | inhibition [6] [%] | inhibition [7] [%] | inhibition [8] [%] | inhibition [9] [%] | inhibition [10] [%] | inhibition [11] [%] | inhibition [12] [%] | inhibition [13] [%] | inhibition [14] [%] | inhibition [15] [%] | inhibition [16] [%] | inhibition [17] [%] | inhibition [18] [%] | inhibition [19] [%] | inhibition [20] [%]
Cc1ccc(NC(=O)CC2CC2)cc1-c1ccc(C(=O)NCC2CC2)cc1 | 2.02 | -0.1 | 1.32 | 2.05 | 3.63 | 0.9 | 1.78 | -3.28 | -2.41 | -0.38 | -1.09 | 0.51 | -0.13 | 4.55 | 8.23 | 0.25 | 1.31 | 3.09 | 3.67 | 4.09
COc1cc2ncn(-c3cc(OCc4ccccc4S(C)(=O)=O)c(C#N)s3)c2cc1OC | 2.63 | -1.91 | -1.66 | 3.16 | 3.95 | 2.67 | 3.41 | -5.13 | -1.46 | 0.08 | -0.15 | 0.46 | -2.2 | 2.39 | 5 | 6.91 | 5.75 | 3.44 | 1.17 | 42.5
